TROY NFkB inh: TROY signaling inhibition | inhibition, % at 10 µM | 360,000 compounds, 0.98% hits | Q293 LMP1-TROYcd NF-kB luciferase reporter, 4 h;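 active = compounds whose plate-normalised and pattern-corrected inhibition of the luciferase reporter signal at the single screening dose is 50% or more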
CF NFkB inh: blocks PAF-induced NF-kB reporter in cystic fibrosis cells; KKLEB NF-kB-GFP reporter, GFP fluorescence overnight; inhibition, % at 5 µM; 360,000 compounds, 0.86% hits; AID 588850;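 active = at least 50% inhibition at 5 µM, scaled per plate between neutral and stimulator controls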;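 note: PAF is a Pseudomonas aeruginosa culture filtrate used as stimulus; plate controls were PAF-stimulated DMSO wells for no effect and unstimulated DMSO wells for full effect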
KKLEB tox: CF airway cell cytotoxicity counter-screen; KKLEB CF airway cells viability, ATPlite luminescence, overnight; active compounds read low; cells stimulated with P. aeruginosa culture filtrate; activity change (cytotoxicity), % at 5 µM; 360,000 compounds, 0.36% hits; AID 602141;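 active = corrected activity change at or below -50% at 5 µM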
TWEAK-Fn14 inh: inhibitors of TWEAK-Fn14 interaction signaling. TWEAK-stimulated Fn14 reporter cells, luciferase luminescence, 8 h. 360,000 compounds, 2% hits. AID 1159606. inhibition, % at 10 µM; in the data active = inhibition above about 50%
Peg3 promoter: reduces Peg3 promoter-driven luciferase expression in HeLa | 360,000 compounds, 1.7% hits | AID 588405 | inhibition, % at 20 µM | HeLa PEG-Prom luciferase reporter, luminescence, overnight;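 active = inhibition of at least 50% at 20 µM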
HIF-2a block: blocks HIF-2a reporter activity; 360,000 compounds, 0.72% hits; AID 624352; inhibition, % at 18.8 µM; 786-0 RCC cells HIF-2a reporter, luciferase luminescence, overnight;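 active = inhibition of the luminescence signal of 40% or more relative to plate controls, in a single-dose primary screen at 18.75 µM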
An asterisk follows results filed as active; . = not tested or not shown. The list is not random: actives were taken first. Their share in the collection is about 4%.

SMILES	TROY NFkB inh	CF NFkB inh	KKLEB tox	TWEAK-Fn14 inh	Peg3 promoter	HIF-2a block
Cc1cc(N2CCOCC2)n2ncc(-c3ccccc3)c2n1	75*	5	-6	86*	-41	-61
CCOc1ccc(CN(C)CC(=O)NCc2ccc(F)cc2)cc1	2	13	-8	9	22	5
Cc1nc2c(-c3ccc(F)cc3)c(C)nn2c(C)c1CCC(=O)Nc1ccccc1	26	14	-8	8	22	25
CC(C)(C)OC(=O)NCCCC[C@@H](C(=O)NCCCCCCCCCCC(=O)N1CCN(C(=O)OC(C)(C)C)CC1)n1cc(CCCC(=O)O)nn1	12	0	-2	-3	0	3
CC(C)(C)OC(=O)NCc1ccc(CNC(=O)c2[nH]cnc2C(=O)NCC(=O)OCc2ccccc2)cc1	46	-6	-2	17	52*	13
COC(=O)c1ccc(NC(=O)c2cccc(N3C(=O)C4C5C=CC(C6CC56)C4C3=O)c2)cc1 (configuration not stated)	55*	-33	27	85*	50	11
Cc1ccc(S(=O)(=O)Nc2cccc(C(=O)NCCCN3CCOCC3)c2)cc1F	11	14	14	10	13	8
CC1=CC2=NC(=O)/C(=C/c3cccn3Cc3ccccc3)C(=N)N2O1	12	-1	-2	2	1	13
O=C(c1cc(C2CC2)on1)N1CCN(C(c2ccccc2)c2ccccc2)CC1	-11	4	21	11	0	19
CN(C)c1ccc(C=C2C=CC=C2)cc1	9	-4	10	62*	-99	10
COc1cc2c(cc1OC)-c1cc(Nc3ccc4c(c3)OCCO4)nc(=O)n1CC2	79*	27	-12	86*	-44	15
CCN(CC)S(=O)(=O)c1ccc(NC(=O)c2ccc(N(C)S(C)(=O)=O)cc2)cc1	26	-3	16	50*	31	13
Brc1ccccc1-c1nnc2sc(Cc3ccccc3)nn12	-13	47	-4	-11	1	0
Cc1ccnc(NC(=O)c2ccc3c(c2)NC(=O)C(C)S3)c1 (configuration not stated)	44	14	-15	67*	-134	-83
O=C(NCC[C@@H]1CC[C@@H](NS(=O)(=O)c2ccccc2)[C@@H](CO)O1)c1cc(Cl)cc(Cl)c1	.	.	.	.	.	9
Cc1cc(C(=O)CCl)c(C)n1-c1cccc([N+](=O)[O-])c1	6	31	-19	2	105*	7
O=C1/C(=C/N(C(=O)c2ccco2)c2ccc(Cl)cc2)Sc2ccccc21	60*	-20	-9	83*	-149	-33
Cc1cccc(-n2ncc3c(=O)[nH]c(SCC(=O)N4CC(=O)Nc5ccccc54)nc32)c1	13	-21	12	8	6	14
CCC(Cc1ccccc1)NC(=O)C1CCN(S(=O)(=O)c2ccc3c(c2)CC(C)N3C(C)=O)CC1 (configuration not stated)	9	11	-6	12	6	11
COC(=O)C(NS(=O)(=O)c1ccc(C)cc1)c1ccccc1 (configuration not stated)	1	4	-14	-1	15	14
CCOC(=O)N1CCN(c2cc(N3CCOCC3)c(F)cc2[N+](=O)[O-])CC1	6	-7	0	51*	11	16
CC(=O)Nc1cc(-c2cccc(C(=O)NCCN(C)C)c2)cn2c(-c3ccc(C(C)=O)cc3)cnc12	-2	0	-19	-39	-5	26
CCC1SC(C)C/C(=N/NC(N)=O)C1C (configuration not stated)	6	-1	2	15	1	16
O=C(NCCOc1ccccc1)c1ccc2c(c1)OCO2	63*	1	-4	94*	41	34
Cc1c(/C=N/NC(=O)c2ccccc2O)c2ccccn2c1C(=O)c1ccc(F)cc1	51*	6	-3	66*	18	-78
SMILES	TROY NFkB inh	CF NFkB inh	KKLEB tox	TWEAK-Fn14 inh	Peg3 promoter	HIF-2a block
O=C(Nc1cccc(Cl)c1)C1C2CCC3C(CCC21)C3(Cl)Cl (configuration not stated)	44	43	-50	62*	-1	-76
Cc1ccc(/C=C2\SC(=S)N(CCCC(=O)Nc3cccnc3)C2=O)cc1	15	-2	5	27	2	70*
COc1ccc(CCC(=O)Nc2ccc(-c3noc(-c4ccc(OC)c(OC)c4)n3)cc2)cc1	-20	8	-3	-13	-33	-46
O=C(C[C@H]1C/C=C\C[C@H](NC(=O)OCC2c3ccccc3-c3ccccc32)C(=O)OC[C@H](Cc2ccccc2)NC1=O)N[C@H](CO)Cc1ccccc1	-11	16	-17	-17	75*	0
COc1ccccc1NS(=O)(=O)c1cc([N+](=O)[O-])ccc1N/N=C/c1c[nH]c2ccccc12	52*	-23	-16	56*	37	-33
CC(C)(C)n1c(O)c2n(c1=O)Cc1ccccc1N=C2c1ccccc1	-21	0	1	-6	18	7
CCOc1ccc(CCN2C(=O)C(=O)N([C@@H](Cc3ccc(O)cc3)CN3CCC[C@@H]3CN3C(=O)C(=O)NC[C@@H]3Cc3ccccc3)C[C@@H]2Cc2ccccc2)cc1	-1	-3	6	28	10	-7
C[C@]12C[C@H](O)[C@H]3[C@@H](CCC4=CC(=O)CC[C@@]43C)[C@@H]1CC[C@@H]2C(=O)CO	9	36	23	-4	1	18
COc1cc(C(=O)Nc2nc(-c3cc(C)ccc3C)c(C)s2)ccc1OCC(=O)Nc1ccc(F)cc1	24	31	-25	21	27	20
CC1CC(CN)CC(CO)C1 (configuration not stated)	23	-14	4	53*	9	11
COc1ccc(N=C2SC(CC(=O)Nc3ccccc3)C(=O)N2Cc2ccccn2)cc1 (configuration not stated)	-22	4	12	-18	-7	-23
NC(=O)c1sc2nc(-c3ccccc3)c3c(c2c1N)CCCC3	17	-26	6	8	18	13
Cc1ccc(-c2nnc(SCC(=O)N/N=C/c3c(C)nn(-c4ccccc4)c3C)n2-c2ccccc2)cc1	-5	22	-13	11	10	11
O=C(COC(=O)c1ccccc1)Nc1ncc([N+](=O)[O-])s1	-16	8	23	19	-64	-81
Cc1ncc([N+](=O)[O-])n1CC(=O)Nc1ccc(OC(F)(F)Cl)cc1	0	-2	1	10	16	12
O=C1/C(=C\c2cc(Cl)c(O)c(Cl)c2)SC(=S)N1Cc1ccccc1	70*	-258	-31	61*	45	-26
COC(=O)c1ccc(C(=O)NC(=S)Nc2nc3c(s2)CC(C)CC3)cc1 (configuration not stated)	93*	29	-29	109*	-54	-89
CC(=O)Nc1cc(Cl)c(N=Cc2ccc(O)cc2O)cc1Cl	7	17	6	77*	20	10
CN(c1ccc(OCC(=O)Nc2nc(-c3ccccc3)cs2)cc1)S(=O)(=O)c1ccc(F)cc1	18	-19	-7	55*	-7	-14
Cc1cccc(NC(=O)CN2CCN(CC(=O)Nc3cccc(C)c3)CC2)c1	-14	46	-55*	8	14	0

Screening results (PubChem BioAssay)
